# Measured values taken from PubChem BioAssay (NCATS).
# Inconclusive results are not listed. The source made the active and inactive calls. The call rests on the fitted dose curve. Starred links: 1 amine or outer side, 2 acyl side, 3 side chain; linkers in the order of their positions; H or OH if unused. Positions of bridges follow the written chain, without caps; N, C: chain ends. Non-standard residues stand in square brackets, D forms with d. Residues, ends and D or L forms follow the SMILES beside them. Chains are numbered I, II in the order given. Actinocin(9to1) = Cc1c2oc3c(C)ccc(C(=O)[*:1])c3nc-2c(C(=O)[*:2])c(N)c1=O; NMeV = CN[CH](C(=O)O)C(C)C; Sar = CNCC(=O)O
# Key:
# [1] = qHTS drug screen for cell cycle checkpoint inhibitors in PARPi-resistant BRCA-mutant ovarian cancer cell lines. (AID 1963452); conditions: PEO1/OlaR viability, CellTiter-Glo luminescence, 96 h; for Z-AUC: stronger effect = lower value
# Procedure, shortened: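 PEO1, PEO4 and PEO1/OlaR ovarian cancer cells, 600 per well, exposed 96 h at 37C to a dilution series. Viability read by CellTiter-Glo luminescence, normalized to DMSO and empty wells; activity summarized as Z-AUC.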
# [2] = qHTS for identification of novel therapeutic agents for treatment of microphthalmiaassociated transcription factor (MiT) renal cell carcinoma (RCC) (AID 1963991); conditions: CellTiter-Glo, 48 h; for z-score: stronger effect = lower value; for Potency: active = Z-AUC below -0.8 in all three lines
# Procedure, shortened: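 Three TFE3-fusion RCC lines (UOK109, UOK124, UOK145), 500 cells/well in complete medium, were treated with MIPE 4.0 compounds for 48 hours at 37 C. Viability was by CellTiter-Glo luminescence, normalized to DMSO (100%) and empty wells (0%); curves fitted over 11 concentrations.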
# [3] = measured here: PEO1 parental Z-AUC
# [4] = TFE3-RCC UOK109 viability, measured here: UOK109 Z-AUC
# [5] = TFE3-RCC viability, measured here: UOK124 Z-AUC
# [6] = TFE3-RCC viability, measured here: UOK145 Z-AUC
# Potency means the concentration at half of the fitted maximal effect.
SMILES,Z-AUC [1],"Z-AUC [1, 3]",Z-AUC ([1]; measured here: PEO4 Z-AUC),"z-score [2, 4]","z-score [2, 5]","z-score [2, 6]",Potency [1],Potency ([2]; TFE3-RCC UOK109 viability)
CC(=O)OC[C@@H]1O[C@@H](n2ccc(=O)[nH]c2=O)[C@H](OC(C)=O)[C@H]1OC(C)=O,0.415 (inactive),0.423,0.195,0.396,1.22,0.244,–,–
OC[C@H]1OC(O)C[C@@H](O)[C@H]1O (some centres undefined),-0.67 (inactive),-0.645,-0.88,1.34,0.406,-0.0329,–,–
COc1ccc(C=Cc2cc(OC)c(OC)c(OC)c2)cc1NC(=O)[C@H](N)CO,–,-1.39,-1.42,-2.33,-3.86,-1.55,54.9 nM (active),10.5 nM (active)
C=C(C)[C@@H]1CC[C@]2(C)CC[C@]3(C)[C@H](CC[C@@H]4[C@@]5(C)CC[C@H](O)C(C)(C)[C@H]5CC[C@]43C)[C@@H]12,1.12 (inactive),0.74,1.16,1.03,0.631,0.295,–,–
Nc1ccn(C[C@@H](CO)OCP(=O)(O)O)c(=O)n1,-1.33 (inactive),-0.089,-0.602,1.6,1.03,1.52,–,–
Cc1cncc2cccc(S(=O)(=O)N3CCCN(C(=O)CN)C[C@@H]3C)c12,-0.369 (inactive),-0.0744,-0.172,1.38,0.196,0.7,–,–
C[C@H](CCC(=O)O)[C@H]1CCC2C3C[C@H](O)[C@@H]4C[C@H](O)CC[C@]4(C)C3CC[C@@]21C (some centres undefined),0.00585 (inactive),0.454,0.29,0.156,0.446,0.00817,–,–
Cn1cc(C[C@@H](N)C(=O)O)c2ccccc21,0.11 (inactive),1.01,0.769,1.28,1.02,1.04,–,–
Nc1cccc2c1C(=O)N(C1CCC(=O)NC1=O)C2=O (centres undefined),-0.524 (inactive),-0.0375,-0.357,0.502,0.0802,-0.491,–,–
N#Cc1c(NC(=O)c2cccc3ccccc23)sc2c1CCCC2,-0.477 (inactive),-0.695,-0.753,-1.37,-1.52,-1.31,–,833 nM (active)
"Cc1c2oc3c(C)ccc(C(=O)NC4C(=O)NC(C(C)C)C(=O)N5CCCC5C(=O)N(C)CC(=O)N(C)C(C(C)C)C(=O)OC4C)c3nc-2c(C(=O)NC2C(=O)NC(C(C)C)C(=O)N3CCCC3C(=O)N(C)CC(=O)N(C)C(C(C)C)C(=O)OC2C)c(N)c1=O (centres undefined) (I: TVP[Sar][NMeV] / II: TVP[Sar][NMeV]; ester I:1-I:C, II:1-II:C; linker I:N-II:N via Actinocin(9to1); configuration not given here)",-0.322 (inactive),-0.674,-0.27,-4.2,-4.25,-3.66,–,–
CC(=O)O[C@H]1C[C@@H]2CC[C@H]3[C@H]4C[C@H]([N+]5(C)CCCCC5)[C@@H](OC(C)=O)[C@@]4(C)CC[C@@H]3[C@@]2(C)C[C@H]1[N+]1(C)CCCCC1,0.98 (inactive),1.06,1.25,0.763,0.611,-1.4,–,–
CCCCC(=O)O[C@]1(C(=O)CO)[C@@H](C)C[C@H]2[C@@H]3CCC4=CC(=O)C=C[C@]4(C)[C@@]3(F)[C@@H](O)C[C@@]21C,-0.479 (inactive),0.863,0.108,-0.136,0.0594,0.664,–,–
CCCNS(=O)(=O)Nc1ncnc(OCCOc2ncc(Br)cn2)c1-c1ccc(Br)cc1,0.736 (inactive),0.726,1.05,1.06,1.04,0.601,–,–
COc1cc(OC)c(NC(=O)Nc2cc(C)on2)cc1Cl,1.05 (inactive),1.02,1.3,0.422,0.71,0.616,–,–
C[C@H]1COc2c(N3CCN(C)CC3)c(F)cc3c(=O)c(C(=O)O)cn1c23,-0.648 (inactive),-0.279,-0.579,1.28,0.967,1.39,–,–
CC(Oc1ccc(O)cc1)(P(=O)(O)O)P(=O)(O)O,0.474 (inactive),0.34,0.383,0.171,0.237,0.233,–,–
Cc1noc(-c2ccc(CSCCC(=O)O)cc2)c1NC(=O)OC(C)c1ccccc1Cl (centres undefined),-0.506 (inactive),-0.869,-0.91,-0.684,0.0534,0.402,–,–
CCCCCCCN(CC)CCCC(O)c1ccc(NS(C)(=O)=O)cc1 (centres undefined),1.02 (inactive),0.764,1.03,0.349,-0.246,0.649,–,–
O=C(Nc1ccc(Oc2ccnc3[nH]ccc23)c(F)c1)c1cccn(-c2ccc(F)cc2)c1=O,-0.152 (inactive),0.598,0.646,0.0941,0.0675,0.349,–,–
Cn1cc(CNCC2CCN(c3ncc(C(=O)NO)cn3)CC2)c2ccccc21,–,-1.95,-1.89,-1.71,-4.28,-1.68,195 nM (active),166 nM (active)
